Of roughly 6,500 targets only a part is listed; those with a hit were picked by preference. About 2% of all pairs of compound and target were hits. Unmarked numbers belong to inactive results.
compound: COC(=O)C#Cc1ccccc1 [methyl 3-phenylpropiolate]; assay: log2 ratio of iodoacetamide-alkyne labeling of the cysteine site, DMSO over compound (competition); higher = stronger covalent engagement of the cysteine by the compound, active = 1 or more; conditions: 500 µM; treatment time 1 h; system: HEK293T cell lysate
Outline: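 HEK293T lysate (2 mg/mL) was incubated with electrophile (500 µM) or vehicle for 1 h at ambient temperature and then with iodoacetamide alkyne for 1 h. Labelled proteins were clicked to sCIP-TMT reagents, pooled, digested, enriched on streptavidin and measured by Orbitrap Eclipse LC-MS/MS with FAIMS, with FragPipe quantification. The per-cysteine log2 competition ratio is mean control-channel reporter intensity over mean compound-channel reporter intensity. Across three replicates with duplicate channels, cysteines quantified in only one replicate were excluded.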

UniProt Q9Y2P8, sequence (Q9Y2P8 whole entry): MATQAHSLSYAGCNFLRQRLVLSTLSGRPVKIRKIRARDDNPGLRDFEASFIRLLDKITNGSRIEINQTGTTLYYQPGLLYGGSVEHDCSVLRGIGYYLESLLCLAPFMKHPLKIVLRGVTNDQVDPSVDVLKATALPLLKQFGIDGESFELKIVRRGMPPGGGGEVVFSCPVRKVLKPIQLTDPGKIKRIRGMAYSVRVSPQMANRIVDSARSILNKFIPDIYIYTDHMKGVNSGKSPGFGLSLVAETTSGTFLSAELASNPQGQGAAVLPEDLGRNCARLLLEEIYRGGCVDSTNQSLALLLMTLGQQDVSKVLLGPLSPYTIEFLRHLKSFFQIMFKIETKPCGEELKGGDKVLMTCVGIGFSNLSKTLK
UniProt Q9NTJ3, sequence (Q9NTJ3 whole entry, looked up): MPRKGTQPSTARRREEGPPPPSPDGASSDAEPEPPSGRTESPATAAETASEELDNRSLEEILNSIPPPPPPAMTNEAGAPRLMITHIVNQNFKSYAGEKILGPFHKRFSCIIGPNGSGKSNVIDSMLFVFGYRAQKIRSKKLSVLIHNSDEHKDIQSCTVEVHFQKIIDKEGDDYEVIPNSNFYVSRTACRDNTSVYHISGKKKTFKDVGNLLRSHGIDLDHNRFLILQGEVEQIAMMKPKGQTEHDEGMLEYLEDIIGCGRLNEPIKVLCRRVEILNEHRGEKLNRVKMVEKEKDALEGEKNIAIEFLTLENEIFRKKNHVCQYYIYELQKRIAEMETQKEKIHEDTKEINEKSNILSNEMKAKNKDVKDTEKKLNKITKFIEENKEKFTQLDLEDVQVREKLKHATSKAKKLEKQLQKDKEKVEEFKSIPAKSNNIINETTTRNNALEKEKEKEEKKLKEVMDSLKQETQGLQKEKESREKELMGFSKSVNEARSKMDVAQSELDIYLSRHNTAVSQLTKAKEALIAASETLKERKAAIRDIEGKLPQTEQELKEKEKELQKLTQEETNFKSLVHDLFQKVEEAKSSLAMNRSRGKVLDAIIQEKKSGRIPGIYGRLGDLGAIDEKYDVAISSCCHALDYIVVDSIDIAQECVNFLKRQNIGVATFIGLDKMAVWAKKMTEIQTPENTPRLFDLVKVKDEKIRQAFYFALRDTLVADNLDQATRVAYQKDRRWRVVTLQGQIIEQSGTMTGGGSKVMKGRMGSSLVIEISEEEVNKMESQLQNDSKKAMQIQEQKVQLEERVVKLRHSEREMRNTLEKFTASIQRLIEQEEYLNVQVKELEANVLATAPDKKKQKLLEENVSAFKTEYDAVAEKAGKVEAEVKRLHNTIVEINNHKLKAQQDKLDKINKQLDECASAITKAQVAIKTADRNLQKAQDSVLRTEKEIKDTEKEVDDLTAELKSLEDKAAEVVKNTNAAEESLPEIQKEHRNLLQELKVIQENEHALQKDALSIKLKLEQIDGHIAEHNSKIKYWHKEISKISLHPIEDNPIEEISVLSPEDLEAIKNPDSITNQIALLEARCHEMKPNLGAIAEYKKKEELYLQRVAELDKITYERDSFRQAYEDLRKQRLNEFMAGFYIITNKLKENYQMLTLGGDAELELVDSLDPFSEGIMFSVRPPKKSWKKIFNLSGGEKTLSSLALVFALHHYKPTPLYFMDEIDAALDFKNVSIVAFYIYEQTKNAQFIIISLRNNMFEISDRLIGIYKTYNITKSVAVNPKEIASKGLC
UniProt Q9ULI3, sequence (Q9ULI3 whole entry): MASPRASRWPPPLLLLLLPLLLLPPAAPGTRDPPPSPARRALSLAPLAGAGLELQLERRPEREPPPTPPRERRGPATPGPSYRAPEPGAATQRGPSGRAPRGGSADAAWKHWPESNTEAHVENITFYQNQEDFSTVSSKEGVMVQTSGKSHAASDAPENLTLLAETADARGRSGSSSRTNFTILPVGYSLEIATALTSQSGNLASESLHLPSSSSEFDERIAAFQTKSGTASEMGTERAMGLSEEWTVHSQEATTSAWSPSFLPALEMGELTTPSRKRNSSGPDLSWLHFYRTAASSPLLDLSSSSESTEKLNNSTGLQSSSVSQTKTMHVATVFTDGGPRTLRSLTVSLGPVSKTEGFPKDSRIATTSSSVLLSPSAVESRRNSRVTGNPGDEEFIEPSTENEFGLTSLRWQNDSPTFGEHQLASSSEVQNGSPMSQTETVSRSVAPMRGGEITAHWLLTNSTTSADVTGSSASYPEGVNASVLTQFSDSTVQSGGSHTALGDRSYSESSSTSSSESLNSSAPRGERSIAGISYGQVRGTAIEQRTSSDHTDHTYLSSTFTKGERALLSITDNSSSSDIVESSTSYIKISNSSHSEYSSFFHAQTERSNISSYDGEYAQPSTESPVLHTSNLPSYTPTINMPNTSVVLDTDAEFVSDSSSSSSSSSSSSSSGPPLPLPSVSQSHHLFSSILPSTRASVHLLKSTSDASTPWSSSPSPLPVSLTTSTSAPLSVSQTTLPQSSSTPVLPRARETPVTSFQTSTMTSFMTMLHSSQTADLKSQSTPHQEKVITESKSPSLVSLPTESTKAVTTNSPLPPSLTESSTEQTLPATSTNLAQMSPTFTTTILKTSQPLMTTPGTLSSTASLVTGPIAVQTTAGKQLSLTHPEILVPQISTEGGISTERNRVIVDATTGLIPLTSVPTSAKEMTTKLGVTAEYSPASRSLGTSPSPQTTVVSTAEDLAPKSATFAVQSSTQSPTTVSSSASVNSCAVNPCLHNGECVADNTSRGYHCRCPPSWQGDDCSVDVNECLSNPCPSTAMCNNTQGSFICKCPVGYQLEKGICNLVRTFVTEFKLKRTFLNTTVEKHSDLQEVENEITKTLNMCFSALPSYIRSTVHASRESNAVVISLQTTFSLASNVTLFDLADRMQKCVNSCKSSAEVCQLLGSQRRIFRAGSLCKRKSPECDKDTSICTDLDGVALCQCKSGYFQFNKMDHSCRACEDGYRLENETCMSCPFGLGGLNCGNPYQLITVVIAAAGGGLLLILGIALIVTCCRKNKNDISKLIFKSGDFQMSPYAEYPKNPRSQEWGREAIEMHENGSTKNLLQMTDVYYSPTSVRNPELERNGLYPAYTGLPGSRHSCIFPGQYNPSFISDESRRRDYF
UniProt Q9UMS4, sequence (Q9UMS4 whole entry, looked up): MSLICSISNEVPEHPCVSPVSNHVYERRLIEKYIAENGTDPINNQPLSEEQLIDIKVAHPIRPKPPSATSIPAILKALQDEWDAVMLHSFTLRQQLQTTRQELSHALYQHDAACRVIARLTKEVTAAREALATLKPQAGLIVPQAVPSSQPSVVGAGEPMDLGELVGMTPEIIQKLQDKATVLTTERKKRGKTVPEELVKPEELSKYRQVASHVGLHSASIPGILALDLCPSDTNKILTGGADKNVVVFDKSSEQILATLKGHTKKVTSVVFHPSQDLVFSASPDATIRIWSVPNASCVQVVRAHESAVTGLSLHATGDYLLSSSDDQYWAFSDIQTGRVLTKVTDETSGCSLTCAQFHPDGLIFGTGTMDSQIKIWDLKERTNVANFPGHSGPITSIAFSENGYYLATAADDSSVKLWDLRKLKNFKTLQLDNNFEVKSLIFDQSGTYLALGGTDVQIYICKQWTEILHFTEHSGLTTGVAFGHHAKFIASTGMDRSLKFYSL
UniProt Q9UHW5, sequence (Q9UHW5 whole entry, looked up): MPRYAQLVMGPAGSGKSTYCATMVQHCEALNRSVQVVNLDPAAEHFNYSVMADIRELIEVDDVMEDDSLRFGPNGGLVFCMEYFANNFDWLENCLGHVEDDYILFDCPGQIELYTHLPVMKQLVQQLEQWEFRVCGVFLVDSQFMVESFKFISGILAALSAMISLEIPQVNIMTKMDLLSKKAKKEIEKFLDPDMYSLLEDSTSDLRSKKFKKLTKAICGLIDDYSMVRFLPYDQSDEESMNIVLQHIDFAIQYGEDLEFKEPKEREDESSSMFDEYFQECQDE
UniProt Q9H7B4, sequence (Q9H7B4 whole entry): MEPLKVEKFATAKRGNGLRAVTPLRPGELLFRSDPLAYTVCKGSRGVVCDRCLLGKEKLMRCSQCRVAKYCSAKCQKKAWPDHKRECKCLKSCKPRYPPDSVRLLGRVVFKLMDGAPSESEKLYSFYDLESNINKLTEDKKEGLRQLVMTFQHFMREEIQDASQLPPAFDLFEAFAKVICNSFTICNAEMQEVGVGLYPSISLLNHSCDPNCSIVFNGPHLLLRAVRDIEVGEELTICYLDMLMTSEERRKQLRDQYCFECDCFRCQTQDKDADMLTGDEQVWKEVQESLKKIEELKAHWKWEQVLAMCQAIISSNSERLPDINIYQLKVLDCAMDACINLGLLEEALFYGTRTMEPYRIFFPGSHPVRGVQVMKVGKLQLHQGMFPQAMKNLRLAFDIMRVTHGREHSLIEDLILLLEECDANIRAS
UniProt Q9BVQ7, sequence (Q9BVQ7 whole entry, looked up): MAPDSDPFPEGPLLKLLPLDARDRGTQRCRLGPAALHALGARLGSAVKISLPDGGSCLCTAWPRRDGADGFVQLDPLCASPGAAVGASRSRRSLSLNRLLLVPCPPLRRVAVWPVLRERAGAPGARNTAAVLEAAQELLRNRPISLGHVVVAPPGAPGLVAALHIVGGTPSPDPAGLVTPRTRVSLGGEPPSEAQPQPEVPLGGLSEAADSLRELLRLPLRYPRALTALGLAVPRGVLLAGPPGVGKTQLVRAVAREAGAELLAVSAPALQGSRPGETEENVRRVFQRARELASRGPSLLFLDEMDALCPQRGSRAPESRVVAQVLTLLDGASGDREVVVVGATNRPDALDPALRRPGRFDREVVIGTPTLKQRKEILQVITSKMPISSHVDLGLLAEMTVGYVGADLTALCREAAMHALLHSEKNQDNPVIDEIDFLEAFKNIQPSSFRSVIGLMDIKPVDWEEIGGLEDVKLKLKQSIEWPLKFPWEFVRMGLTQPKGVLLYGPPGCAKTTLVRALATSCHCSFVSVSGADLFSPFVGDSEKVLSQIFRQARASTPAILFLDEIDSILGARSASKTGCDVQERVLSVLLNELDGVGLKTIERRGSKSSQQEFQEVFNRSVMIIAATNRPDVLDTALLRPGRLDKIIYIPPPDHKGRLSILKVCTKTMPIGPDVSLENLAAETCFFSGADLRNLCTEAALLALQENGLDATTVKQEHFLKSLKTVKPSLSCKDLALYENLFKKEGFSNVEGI

| Target | log2 ratio of iodoacetamide-alkyne labeling |
| --- | --- |
| SMARCAD1 C772 (UniProt Q9H4L7) | 1 (active) |
| ASF1B C172 (UniProt Q9NVP2) | 1.22 (active) |
| XPO4 C1149 (UniProt Q9C0E2) | 0.048 |
| TCAF1 C488 (UniProt Q9Y4C2) | 0.36 |
| CD2AP C540 (UniProt Q9Y5K6) | 0.456 |
| MED17 C110 (UniProt Q9NVC6) | 0.34 |
| SEC63 C366 (UniProt Q9UGP8) | -0.163 |
| UniProt Q9NPA3_C62 | 0.293 |
| SPATA5L1 C309 (UniProt Q9BVQ7) | 1.11 (active) |
| HEG1 C1360 (UniProt Q9ULI3) | 1.36 (active) |
| IARS2 C91 (UniProt Q9NSE4) | 0.81 |
| RCL1 C13 (UniProt Q9Y2P8) | -0.0901 |
| TNKS1BP1 C1324 (UniProt Q9C0C2) | 1.18 (active) |
| PRPF19 C230 (UniProt Q9UMS4) | 0.231 |
| DLGAP4 C726 (UniProt Q9Y2H0) | 0.74 |
| TNKS1BP1 C1296 (UniProt Q9C0C2) | 0.451 |
| SMC4 C190 (UniProt Q9NTJ3) | 0.109 |
| ZDBF2 C628 (UniProt Q9HCK1) | 0.47 |
| ATG3 C182 (UniProt Q9NT62) | 0.632 |
| PPME1 C386 (UniProt Q9Y570) | 1.48 (active) |

| Target | log2 ratio of iodoacetamide-alkyne labeling |
| --- | --- |
| STRAP C305 (UniProt Q9Y3F4) | 0.0837 |
| SMYD3 C421 (UniProt Q9H7B4) | 0.00903 |
| UniProt Q9NW64_C24 | 0.351 |
| CTSZ C92 (UniProt Q9UBR2) | -0.349 |
| SRRM2 C1480 (UniProt Q9UQ35) | 0.319 |
| FAM83D C19 (UniProt Q9H4H8) | 1.11 (active) |
| NAT10 C489 (UniProt Q9H0A0) | 0.0616 |
| MDN1 C172 (UniProt Q9NU22) | 0.0689 |
| TANC1 C131 (UniProt Q9C0D5) | 0.487 |
| GPN3 C219 (UniProt Q9UHW5) | 0.0998 |
| HECTD1 C1995 (UniProt Q9ULT8) | 0.345 |
| RUVBL2 C227 (UniProt Q9Y230) | 0.198 |
| AFG3L2 C525 (UniProt Q9Y4W6) | 0.198 |
| OSBPL3 C203 (UniProt Q9H4L5) | 0.76 |
| HECTD1 C1368 (UniProt Q9ULT8) | 0.751 |
| DDX56 C286 (UniProt Q9NY93) | 0.51 |
| MIOS C321 (UniProt Q9NXC5) | 0.126 |
| TNKS1BP1 C1337 (UniProt Q9C0C2) | 1.01 (active) |
| FAM83D C15 (UniProt Q9H4H8) | 1.11 (active) |
| SAMHD1 C80 (UniProt Q9Y3Z3) | 0.175 |

Source: the supplement of paper PMC11006884
